The target in one test is Albumin (Bos taurus) (UniProt P02769). Put plainly: compounds binding labelled BSA control protein – biochemical, small-molecule microarray, Alexa647 label, 635/667 nm fluorescence, artefact control for SMM control protein annotation, profiling panel (AID 1118).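 Also: score merges 667 nm emission intensity and signal-to-noise per printed compound spot.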 The conditions noted are these: BSA-A647 binding, fluorescence 635 nm, higher = more signal.
A short description of test [1]: probe aXIP binding to arrayed compounds – biochemical, NeuroSMM set, 635/667 nm fluorescence, primary screen (AID 1119).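 Also: probe is the protein aXip251-270 applied at 1 µg/mL to compound-printed slides; binding of probe to printed compounds measured as 667 nm fluorescence plus signal to noise.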 The conditions noted are these: small-molecule microarray, higher = more signal, called active from +8 up or from −8 down.
Test [2] is described as follows: probe aNOTCH3 binding on compound microarray – biochemical, small-molecule microarray, 635/667 nm fluorescence, primary screen (AID 1120).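 Also: probe is a biotin-tagged antibody raised against NOTCH3 rather than NOTCH3 protein; score merges spot fluorescence near 667 nm with spot signal to noise.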 The note with it: higher = more signal.
Test [3] can be described thus: probe aNOTCH2 binding on compound microarray – biochemical, small-molecule microarray, 635/667 nm fluorescence, primary screen (AID 1121).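 Also: score merges feature fluorescence read at 667 nm with its signal to noise.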 The conditions noted are these: higher = more signal.
Test [4] has as its target Carbonic anhydrase 2 (Homo sapiens) (UniProt P00918). Put plainly: compounds binding carbonic anhydrase 2 – biochemical, small-molecule microarray, Alexa647-labelled CAII, profiling panel (AID 1122). The conditions noted are these: CAII-A647 binding fluorescence, higher = more signal.
A short description of test [5]: COS7 lysate on small-molecule microarray, probe aHis, 635 nm (AID 1123).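 Also: z-score combines 667nm fluorescence intensity with signal-to-noise per printed compound spot.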 The note with it: COS7 cell lysate, fluorescence, higher = more signal.
A short description of test [6]: probe aLAP1 signal on lysate-treated microarray – cell lysate, small-molecule microarray, COS7 lysate, primary screen (AID 1124).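 Also: lysate comes from COS7 cells expressing LAP1 and is applied at 0.3 µg/mL; score merges spot fluorescence near 667 nm with signal-to-noise over triplicate slides.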 The note with it: probe aLAP1, fluorescence, higher = more signal.
The next test deals with Sam68 (KHDRBS1). In words: compounds binding KHDRBS1 protein – biochemical, small-molecule microarray, 635 nm fluorescence, primary screen (AID 1125).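 Also: score merges 667 nm channel intensity with signal to noise over triplicate slides.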 The note with it: higher = more signal.
Test [7] relates to Chordin-like protein 2 (CHRDL2). In words: compounds binding chordin-like 2 – biochemical, small-molecule microarray, 635 nm fluorescence, primary screen (AID 1126).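 Also: printed compound slides probed with Chrdl2 protein at 4 µg/mL for 1 h at 4 C; score merges 667 nm emission intensity with signal to noise over three replicate slides.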 The conditions noted are these: fluorescence 635 nm, higher = more signal.
For test [8], the target named is Concanavalin-A (Canavalia ensiformis) (UniProt P02866). Put plainly: compounds binding concanavalin A lectin – biochemical, small-molecule microarray, Alexa647 label, 635 nm, artefact control for SMM control protein annotation, primary screen (AID 1127).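 Also: z combines 667 nm emission intensity with signal-to-noise across three replicate slides.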 The note with it: ConA-A647 binding fluorescence, higher = more signal.
Sequence of Concanavalin-A (Canavalia ensiformis) (P02866 whole entry, looked up): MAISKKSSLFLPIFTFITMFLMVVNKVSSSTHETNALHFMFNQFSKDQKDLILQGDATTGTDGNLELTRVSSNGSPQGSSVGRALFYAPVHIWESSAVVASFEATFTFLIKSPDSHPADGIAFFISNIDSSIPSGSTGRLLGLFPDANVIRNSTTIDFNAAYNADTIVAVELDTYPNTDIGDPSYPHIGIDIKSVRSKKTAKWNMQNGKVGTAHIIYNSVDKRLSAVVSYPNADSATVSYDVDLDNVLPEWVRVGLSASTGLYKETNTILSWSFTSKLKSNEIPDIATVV
Test [9] is described as follows: compounds binding Alexa647 anti-His antibody – biochemical, small-molecule microarray, 635 nm fluorescence, artefact control for SMM control protein annotation, primary screen (AID 1128).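 Also: score merges feature fluorescence with signal-to-noise for each printed compound spot.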 The note with it: higher = more signal.
In test [10] the test system is Human papillomavirus type 1a E7 protein (residues 1-88). In words: HPV1a E7 small-molecule binders, primary screen, biochemical, small-molecule microarray, residues 1-88, 635 nm (AID 1129). The note with it: small-molecule microarray binding, fluorescence 635 nm; higher = more signal.
For test [11], the target named is Focal adhesion kinase 1 (Homo sapiens) (UniProt Q05397). Put plainly: PTK2 protein binding on printed compound slides – biochemical, small-molecule microarray, 635/667 nm fluorescence, BSA, DTT, primary screen (AID 1130).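 Also: composite of spot emission at 667 nm and signal to noise over triplicate slides.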 The conditions noted are these: 635 nm fluorescence, higher = more signal.
Sequence of Focal adhesion kinase 1 (Homo sapiens) (Q05397 whole entry, looked up): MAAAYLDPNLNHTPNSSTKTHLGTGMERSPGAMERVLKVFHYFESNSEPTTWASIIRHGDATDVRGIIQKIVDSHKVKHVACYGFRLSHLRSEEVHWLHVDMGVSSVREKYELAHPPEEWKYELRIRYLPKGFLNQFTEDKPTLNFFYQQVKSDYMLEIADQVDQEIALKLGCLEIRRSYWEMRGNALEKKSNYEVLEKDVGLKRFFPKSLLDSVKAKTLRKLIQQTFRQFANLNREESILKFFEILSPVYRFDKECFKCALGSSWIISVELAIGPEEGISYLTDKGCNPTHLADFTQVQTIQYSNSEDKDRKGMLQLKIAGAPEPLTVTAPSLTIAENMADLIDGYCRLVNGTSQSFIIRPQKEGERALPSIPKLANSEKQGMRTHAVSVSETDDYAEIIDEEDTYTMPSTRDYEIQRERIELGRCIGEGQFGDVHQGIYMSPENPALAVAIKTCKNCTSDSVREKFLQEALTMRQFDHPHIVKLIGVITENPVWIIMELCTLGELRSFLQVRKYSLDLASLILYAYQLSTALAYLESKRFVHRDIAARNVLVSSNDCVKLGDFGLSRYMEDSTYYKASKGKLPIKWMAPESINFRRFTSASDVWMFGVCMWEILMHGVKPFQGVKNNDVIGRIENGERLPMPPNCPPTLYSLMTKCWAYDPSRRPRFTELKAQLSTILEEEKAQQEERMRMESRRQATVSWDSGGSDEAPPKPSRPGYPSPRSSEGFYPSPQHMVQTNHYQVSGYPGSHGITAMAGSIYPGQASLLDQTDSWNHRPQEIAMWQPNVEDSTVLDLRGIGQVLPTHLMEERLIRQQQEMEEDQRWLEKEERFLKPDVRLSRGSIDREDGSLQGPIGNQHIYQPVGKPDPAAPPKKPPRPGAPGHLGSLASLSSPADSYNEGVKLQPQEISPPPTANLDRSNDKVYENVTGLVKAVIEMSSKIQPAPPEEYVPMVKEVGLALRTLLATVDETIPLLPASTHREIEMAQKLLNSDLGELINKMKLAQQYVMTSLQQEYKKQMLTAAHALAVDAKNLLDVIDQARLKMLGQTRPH
In test [12] the test system is Fibrinogen (Alexa647-labelled). In words: Alexa647-fibrinogen binding to printed small molecules – biochemical, small-molecule microarray, 635/667 nm fluorescence, artefact control for SMM control-protein annotation, profiling panel (AID 1131).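 Also: z-score merges 667 nm fluorescence with per-spot signal-to-noise over triplicate slides.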 The note with it: fibrinogen-A647 binding fluorescence, higher = more signal.
The target of test [13] is Follistatin (Homo sapiens) (UniProt P19883). Put plainly: FST protein binding to printed compounds – biochemical, small-molecule microarray, 635/667 nm fluorescence, primary screen (AID 1132). The conditions noted are these: 635 nm fluorescence, higher = more signal.
Sequence of Follistatin (Homo sapiens) (P19883 whole entry, looked up): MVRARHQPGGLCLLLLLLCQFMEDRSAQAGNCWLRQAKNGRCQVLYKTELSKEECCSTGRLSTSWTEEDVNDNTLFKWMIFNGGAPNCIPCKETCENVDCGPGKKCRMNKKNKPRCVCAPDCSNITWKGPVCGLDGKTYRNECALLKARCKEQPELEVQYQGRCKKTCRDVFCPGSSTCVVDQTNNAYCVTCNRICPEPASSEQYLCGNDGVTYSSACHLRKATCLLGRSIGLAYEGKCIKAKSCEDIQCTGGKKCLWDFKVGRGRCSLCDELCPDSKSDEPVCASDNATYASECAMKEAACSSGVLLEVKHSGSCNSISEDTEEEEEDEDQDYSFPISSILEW
Test [14] addresses Fibroblast growth factor 2 (Homo sapiens) (UniProt P09038). Put plainly: basic fibroblast growth factor binding to printed compounds – biochemical, small-molecule microarray, 635/667 nm fluorescence, primary screen (AID 1133). The conditions noted are these: FGF2, fluorescence 635/667, higher = more signal.
A short description of test [15]: JC-1 mitochondrial potential readout, lung cancer cells – cell-based, A549, JC-1 fluorescence, basal, 24 h, 100 nL, profiling panel (AID 1138).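 Also: A549 lung adenocarcinoma cells under basal conditions with no added stimulus; test concentration not given here.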 The note with it: higher = more signal.
In another test the test system is Lefty1. Put plainly: Lefty1 protein binding to printed compounds – biochemical, small-molecule microarray, 635/667 nm fluorescence, primary screen (AID 1139). The note with it: fluorescence 635/667, higher = more signal.
The subject of test [16] is wheat germ agglutinin (Triticum aestivum), Alexa647-labelled. Put plainly: Alexa647-WGA lectin binding to printed small molecules – biochemical, small-molecule microarray, 635/667 nm fluorescence, artefact control for SMM control-protein annotation, profiling panel (AID 1140).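 Also: score merges 667 nm feature emission with signal to noise over triplicate slides.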 The conditions noted are these: WGA-A647 binding, 635 nm fluorescence, higher = more signal.
The target of test [17] is Luciferin 4-monooxygenase (Photinus pyralis) (UniProt P08659). Put plainly: inhibition of purified Photinus pyralis luciferase – biochemical, luminescence, purified enzyme, 2006 set, primary screen (AID 1141).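 Also: cell-free assay with purified firefly luciferase at 100 ng per well in PBS; test concentration not given here.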 The conditions noted are these: purified firefly luciferase, SteadyGlo luminescence, 30 min; higher = more signal, called active from +8 up or from −8 down.
Sequence of Luciferin 4-monooxygenase (Photinus pyralis) (P08659 whole entry, looked up): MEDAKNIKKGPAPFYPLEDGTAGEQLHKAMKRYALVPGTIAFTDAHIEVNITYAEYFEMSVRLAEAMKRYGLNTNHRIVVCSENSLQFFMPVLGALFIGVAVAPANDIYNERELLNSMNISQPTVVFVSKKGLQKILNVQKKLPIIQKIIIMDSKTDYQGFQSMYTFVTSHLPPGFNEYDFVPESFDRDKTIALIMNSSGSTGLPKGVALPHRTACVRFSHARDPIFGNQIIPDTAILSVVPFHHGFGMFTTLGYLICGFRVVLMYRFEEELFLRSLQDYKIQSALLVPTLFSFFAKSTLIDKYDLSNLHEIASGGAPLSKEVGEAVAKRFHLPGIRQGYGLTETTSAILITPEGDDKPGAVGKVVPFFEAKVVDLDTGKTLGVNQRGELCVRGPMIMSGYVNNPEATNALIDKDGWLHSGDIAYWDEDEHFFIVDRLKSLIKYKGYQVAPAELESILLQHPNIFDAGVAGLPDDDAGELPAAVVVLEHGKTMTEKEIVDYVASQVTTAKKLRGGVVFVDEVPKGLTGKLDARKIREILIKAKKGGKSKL

Activity calls are given as the source filed them.

Sequence of Fibroblast growth factor 2 (Homo sapiens) (P09038 whole entry, looked up): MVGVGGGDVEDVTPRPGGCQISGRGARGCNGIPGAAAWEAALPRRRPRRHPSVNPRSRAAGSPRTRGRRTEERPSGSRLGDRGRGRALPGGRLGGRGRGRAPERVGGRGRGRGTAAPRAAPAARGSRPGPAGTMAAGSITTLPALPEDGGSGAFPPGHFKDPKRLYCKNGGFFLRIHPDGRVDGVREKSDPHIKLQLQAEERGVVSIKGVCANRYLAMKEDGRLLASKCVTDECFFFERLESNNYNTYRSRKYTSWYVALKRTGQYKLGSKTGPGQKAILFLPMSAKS
Sequence of Albumin (Bos taurus) (P02769 whole entry, looked up): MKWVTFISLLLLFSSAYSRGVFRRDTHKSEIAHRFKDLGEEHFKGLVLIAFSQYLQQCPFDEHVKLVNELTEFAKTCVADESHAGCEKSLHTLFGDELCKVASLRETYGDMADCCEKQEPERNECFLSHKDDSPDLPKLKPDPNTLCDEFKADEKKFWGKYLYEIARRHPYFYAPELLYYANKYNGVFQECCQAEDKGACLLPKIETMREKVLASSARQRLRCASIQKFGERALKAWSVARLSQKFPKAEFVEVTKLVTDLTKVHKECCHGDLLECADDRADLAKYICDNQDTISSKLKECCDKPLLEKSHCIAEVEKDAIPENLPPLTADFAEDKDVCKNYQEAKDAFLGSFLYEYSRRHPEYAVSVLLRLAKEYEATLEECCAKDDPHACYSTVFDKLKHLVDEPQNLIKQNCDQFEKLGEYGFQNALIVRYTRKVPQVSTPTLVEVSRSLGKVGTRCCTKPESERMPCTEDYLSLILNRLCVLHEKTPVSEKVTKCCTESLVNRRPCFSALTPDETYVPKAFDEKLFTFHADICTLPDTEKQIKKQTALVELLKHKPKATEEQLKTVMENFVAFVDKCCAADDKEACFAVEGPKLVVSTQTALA

`COC(=O)[C@@]1(Cc2ccccc2)[C@H]2c3cc(C(=O)N4CCCC4)n(Cc4ccccn4)c3C[C@H]2CN1C(=O)c1ccccc1`: the composite z-score with Albumin (Bos taurus) stood at 0.939; in test [2], 0.697; in test [3], 0.284; in [4], 0.834; in test [5], 3.44; in test [6], 0.596. In addition, the composite z-score in the test on Sam68 (KHDRBS1) was found to be 1.29; in test [7], 0.331; in test [8] it was 1.04; in [9], 1.81; in [10], 1.26; in test [11] it was 0.846. Further, the composite z-score in test [12] amounted to 0.412; in [13] it was 1.24; in test [14], 0.354; in the test with Lefty1 it was 0.19; in test [16], 0.236. Moreover, the composite Z-score in test [1] is 0.193 (inactive). Besides, the z-score in test [15] was 0.449; in test [17] it was 1.93 (inactive).

`COCCCNC(=O)[C@@]1(CCS(=O)(=O)c2ccccc2)N=C(c2ccc(OCCCO)cc2)O[C@H]1c1ccccc1`: the composite z-score with Albumin (Bos taurus) is 0.533; in test [2], 0.303; in [3] it was 0.529; in [4] it was 0.577; in test [5], 3; in test [6], 1.01. Further, the composite z-score is 1.31 in the test on Sam68 (KHDRBS1); -0.0021 in test [7]; 0.261 in [8]; 2.98 in [9]; 1.25 in [10]; 0.746 in [11]. The composite z-score in test [12] is 0.878; in test [13], 0.695; in test [14], 0.426; in the test on Lefty1, -0.854; in [16], 0.716. Besides, the composite Z-score in test [1] was 0.164 (inactive). Also, the z-score in [15] is 2.39; in test [17], -1.79 (inactive).

Take `CC(C)CN1CCc2nc(-c3ccccc3)c3c(c2CC1)CO[C@@H](C)C3`: the composite z-score with Albumin (Bos taurus) is -0.249; in test [2], 0.154; in [3], -0.16; in test [4] it was -0.143; in [5], -0.258; in [6] it was -0.673. Further, the composite z-score in the test on Sam68 (KHDRBS1) was -0.168; in [7], 0.74; in [8], 0.0721; in test [9] it was 0.21; in [10], 0.103; in [11], 0.101. Also, the composite z-score in test [12] is 0.418; in [13], 0.587; in [14] it was 0.478; in the test on Lefty1, 0.435; in test [16], 0.22. Also, the composite Z-score in test [1] was -0.002 (inactive). The z-score in [15] was 0.186; in test [17], -0.227 (inactive).

For the compound `C[C@H](c1ccccc1)N1C(=O)[C@H]2[C@H]3[C@H](O)[C@H](O)CC(=O)[C@@H]3CC[C@H]2C1=O`, the composite z-score with Albumin (Bos taurus) is 0.493; in test [2], 0.148; in [3], -0.114; in test [4], 0.496; in test [5], 0.13; in [6], 0.876. Further, the composite z-score was -0.0681 in the test with Sam68 (KHDRBS1); 0.604 in test [7]; 0.162 in test [8]; 0.62 in [9]; -0.0909 in [10]; 0.0546 in [11]. Moreover, the composite z-score came out at 0.436 in test [12]; 0.469 in test [13]; 0.51 in test [14]; 0.515 in the test with Lefty1; 0.286 in [16]. Also, the composite Z-score in test [1] is 0.17 (inactive). The z-score in test [15] is 0.47; in [17], 0.569 (inactive).

As to `CN1C(=O)C2C(C1=O)C1C=C(CCCO)C2C(c2ccc(CN3CCCC3)cc2)N1C` (stereo not given), the composite z-score with Albumin (Bos taurus) is -0.356; in [2], -0.068; in test [3], -0.0907; in test [4], -0.221; in test [5] it was -0.377; in test [6] it was 0.0357. The composite z-score with Sam68 (KHDRBS1) is 0.239; in [7], 0.0976; in [8] it was -0.56; in [9], -0.0122; in test [10], -0.329; in [11], 0.0551. The composite z-score in test [12] was -1.58; in [13], -0.227; in test [14] it was -0.052; with Lefty1, -0.0306; in test [16], -0.236. In [1], the composite Z-score is -0.816 (inactive). The z-score in test [15] is -1.01; in [17] it was 0.53 (inactive).
